# High-throughput results (PubChem BioAssay)
# Compounds with a hit are over-represented: about 14% of the library has one in this group of screens.
# HCMV inh = qHTS Assay for inhibitors of the human cytomegalovirus (HCMV); AID 1259415, 2018; activity change, negative = inhibition, % at 57.5 µM; HFF cells, HCMV-luciferase reporter, 72 h; hits give low values; 410,000 tested, 4.5% active; in the data active means activity change below about -60%; inconclusive means no clear call, values can overlap the other calls; inactive means above about -39%
#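 Steps: HFFs plated, 16 h 37C; compounds added; HCMV-luciferase added to MOI 1 PFU/cell; 72 h 37C; OneGlo reagent, 5 min room temperature; luminescence read, normalized to controls.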
# LASV entry inh = qHTS for Inhibitors of binding or entry into cells for Lassa Virus | 300,000 tested, 1.2% active | Potency, µM (top dose mostly 37.9 µM), actives largely listed as inhibitors | Lassa virus pseudotype entry inhibition, cell reporter; calls by dose curve; tested in HEK293 cells; further: nearly all actives have a fitted effect of over 50% in size
# MARV entry inh = qHTS for inhibitors of binding or entry into cells for Marburg Virus | Marburg virus pseudotyped entry inhibition, cell reporter | 300,000 tested, 1.8% active | Potency, µM (top dose mostly 37.8 µM), usual class: inhibitors; calls by dose curve; tested in HEK293 cells
# HCV inhibitor = qHTS Assay for Inhibitors of Hepatitis C Virus (HCV) | AID 651820, 2012 | Potency, µM (series often up to 41.8 µM), usual class: inhibitors | 340,000 tested, 3.4% active | Huh7.5.1 HCVcc-Cre infection, luciferase reporter, 44 h
#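 Whole-lifecycle infectious HCVcc-Cre system; cells 1,000/well, compound then virus (~0.5 moi) added 4 h after plating, 44 h culture. Luciferase read 15 sec following 15 min substrate incubation, room temp.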
# Pf growth 96h = Primary qHTS for delayed death inhibitors of the malarial parasite plastid, 96 hour incubation; P. falciparum luciferase reporter growth, 96 h; Potency, µM (top dose mostly 28.7 µM), usual class: inhibitors; 320,000 tested, 6.9% active
#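 Luminescence readout: decreased luciferase signal marks inhibited growth of reporter-expressing P. falciparum in infected red cells (2% hematocrit, 0.05% parasitemia final), exposed to compound two generations (96 h, 37 C, 5% CO2).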
# Pf growth 48h = Primary qHTS for delayed death inhibitors of the malarial parasite plastid, 48 hour incubation | 310,000 tested, 5.9% active | Potency, µM (highest dose often 28.7 µM), most hits filed as inhibitors | P. falciparum luciferase growth in erythrocytes, 48 h
#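 Read-out is firefly luciferase luminescence from an integrated reporter in P. falciparum, so falling signal marks reduced parasite growth. Infected erythrocytes were at 2% hematocrit and 0.1% parasitemia (final) in Albumax-supplemented RPMI 1640.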
# A number is an active result; . = inactive; ? = inconclusive; / = not tested or not shown; ! = not confirmed by another sample. Unless noted, the call rests on the fitted dose curve; in most records, active means well fitted inhibition curve with a large enough effect; inconclusive means small, poorly fitted or top-dose-only effect, or another doubt; inactive means no such curve, though single readings can be large or run the other way.
SMILES,HCMV inh,LASV entry inh,MARV entry inh,HCV inhibitor,Pf growth 96h,Pf growth 48h
O=C(NCCc1ccc(Cl)cc1)C1CCN(S(=O)(=O)c2ccc3[nH]ccc3c2)CC1,.,.,/,/,/,/
O=S1(=O)N[C@@H](Cc2ccccc2)COc2cccc(NCCO)c21,.,/,/,/,/,/
COc1ccccc1Cc1c(-c2ccc(F)cc2)nc2cc(C)c(Br)c(C)n12,.,/,/,/,/,/
CCC(C(=O)Nc1ccsc1C(=O)OC)c1ccccc1 (stereo not drawn),-67.3,.,.,.,.,.
Oc1ccccc1-c1nc(NCC2CCCO2)c2ccccc2n1 (stereo not drawn),.,.,.,12.6µM,10.4µM,?
COc1cc(-c2cnc3c(NC=O)cc(-c4ccccc4Cl)cn23)cc(OC)c1OC,-77.1,/,/,/,/,/
COc1ccc(N2C[C@H](C)[C@@H](CC(=O)Nc3ccc(Br)cc3)C2=O)cc1,.,/,?,/,/,/
Cc1cccc(C(=O)Oc2ccccc2C2C[C@]3(C)CC(=O)NC3N2C(=O)c2cccc(C)c2)c1 (stereo partly drawn),.,?,.,.,5.86µM,/
Cc1onc(-c2c(F)cccc2Cl)c1C(=O)N=C(N)N1CC(C)OC(C)C1 (stereo not drawn),.,.,?,.,10.4µM,?
O=C(c1ccc2ccccc2c1)C1CCCN(C(=O)c2cccnc2)C1 (stereo not drawn),.,.,.,.,.,.
COc1ccc(-c2csc(Nc3cc(C)ccn3)n2)cc1C,?,/,/,13µM,.,?
COc1ccc(N2CCN(S(=O)(=O)c3cc4c(cc3C)N(C(C)=O)CCO4)CC2)cc1,.,/,/,.,.,.
COc1cc(NC(=O)COc2cc(O)c3c(c2)OC(C)(C)CC3=O)cc(OC)c1OC,.,/,/,0.32µM,4.1µM,?
COc1ccc(N=c2scc(-c3ccc(S(=O)(=O)N4CCOCC4)cc3)n2CCCO)cc1,/,/,/,?,.,12µM
COc1ccc(C(=O)C/C(=C\C(=O)c2ccc(C)cc2)c2ccccc2)cc1,-98,?,?,11µM,10µM,?
O=[N+]([O-])c1ccc(/C=C/c2ccc3cccc([N+](=O)[O-])c3n2)cc1,?,.,?,.,.,.
CSc1ccccc1NC(=O)COC(=O)CCc1ccccc1,-62,.,.,.,.,.
COc1ccc(CN2C(=O)C(n3c(C)ccc3C)c3cc(F)ccc32)cc1 (stereo not drawn),.,/,/,/,/,/
O=C(Nc1cccc(C(F)(F)F)c1)C(Sc1n[nH]c(=O)[nH]c1=O)c1ccccc1 (stereo not drawn),.,.,.,.,?,.
Brc1c(C[n+]2ccccc2)nc2ccccn12,.,.,.,.,?,?
Cc1c(N=C2NC(=O)C(CC(=O)Nc3ccccc3)S2)c(=O)n(-c2ccccc2)n1C (stereo not drawn),.,.,.,.,/,.
CCOC(=O)c1c(C)[nH]c(C(=O)N/N=C\c2ccccc2Cl)c1C,-99,?,.,?,9.3µM,?
O=S(=O)(Cc1cc(Cl)nc(-c2ccncc2)n1)c1ccccc1,-66,.,?,?,?,?
COc1ccc2nc(/C(C#N)=C\c3ccc(C(=O)O)cc3)[nH]c2c1,.,.,.,.,.,.
CCSc1ccc2nnc(-c3cccc(F)c3)n2n1,-64,.,.,?,.,.
SMILES,HCMV inh,LASV entry inh,MARV entry inh,HCV inhibitor,Pf growth 96h,Pf growth 48h
Cc1ccc(-n2nnnc2SC(C(=O)c2c[nH]c3ccccc23)c2ccccc2)cc1 (stereo not drawn),.,.,.,.,1.5µM,?
CC(=O)N1CCOc2ccc(S(=O)(=O)NCCc3ccccc3)cc21,.,?,.,.,?,.
O=C(Nc1ccccc1OC(=O)c1ccccc1)c1ccccc1,.,/,/,.,/,/
OCCC1CN(Cc2ccccc2O)CCN1CCCc1ccccc1 (stereo not drawn),.,/,/,.,.,6.57µM
COc1ccc(Cn2ccc3nc(C)c(C(=O)Nc4ccc(OC)c(OC)c4)cc3c2=O)cc1,.,.,/,/,/,/
O=C(NC1CCCN(Cc2ccc(Cl)cc2)C1)c1cnc2ccccn2c1=O (stereo not drawn),-65,?,?,?,.,.
CCC(CC)c1nnc(NC(=O)CSCc2c(C)noc2C)s1,.,/,/,/,/,/
CCN(CC)c1ccc(NC(=O)C2CCN(S(=O)(=O)c3cnc[nH]3)CC2)c(C)c1,.,.,.,/,/,/
CC(C)=CCC/C(C)=C/CC(C)(C)CNCCN1CCNCC1,/,/,.,/,4.65µM,4.65µM
Cc1ccc(S(=O)(=O)N2CCOCC2)cc1NC(=O)CNc1ccccc1N1CCCC1=O,.,.,.,.,?,9.28µM
Cc1onc(-c2c(F)cccc2Cl)c1C(=O)Nc1sc2c(c1C#N)CCC(C(C)(C)C)C2 (stereo not drawn),.,.,?,.,?,6.57µM
CNc1cnc(-c2ccccc2OC)cn1,.,/,/,/,/,/
Cc1ccc(S(=O)(=O)Nc2nc3ccc(S(C)(=O)=O)cc3s2)cc1,?,.,.,.,11.7µM,.
COC(=O)[C@](NC(=O)c1ccccc1)(Nc1nc(C)cs1)C(F)(F)F,/,/,.,/,/,/
C/C(=N/NC(=O)CSc1nc2ccccc2n1C)c1ccncc1,-100.6,.,.,.,.,?
Cc1cc(C)c(C(O)c2ncc(-c3cccc(F)c3)[nH]2)c(C)c1 (stereo not drawn),.,/,/,/,/,/
Cc1ccc(C)c(NC(=O)CN2C(=O)CSc3nc(C)cc(C)c32)c1,.,.,.,/,/,/
O=C(CC1S/C(=N/N=C/c2cccs2)NC1=O)Nc1ccc(Cl)cc1 (stereo not drawn),.,.,.,.,1.9µM,.
O=C(Nc1ccc(-c2nc3ccccc3o2)cc1)c1ccc2c(c1)OCO2,-108,.,.,?,?,?
CC(=O)[C@]1(O)CCC2C3C=C(Cl)C4=CC(=O)C5CC5[C@@]4(C)C3CC[C@]21C (stereo partly drawn),/,/,/,/,?,.
CC(C)NC(=S)N1CCCN(c2ncccc2[N+](=O)[O-])CC1,/,/,/,.,9.3µM,?
CCn1c(NCc2cc(OC)c(OC)c(OC)c2)nc2ccccc21,.,.,.,.,0.23µM,.
CC(=O)O[C@]1(C(C)=O)CC[C@H]2[C@@H]3C=C(Cl)C4=CC(=O)[C@@H]5C[C@@H]5[C@]4(C)[C@H]3CC[C@@]21C,-90!,16µM,?,.,8.5µM,11µM
